# Reference: PubChem BioAssay
# The source made the active and inactive calls.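 The calls were made as follows, unless noted: active = compounds that lower viability of the colon cancer cells in the luminescence readout, with no numeric limit stated; inactive = the rest.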
# Experiments:
# [1] = P. berghei load reduction in hepatocytes – cell-based, HepG2, luciferase luminescence, HepG2 viability, primary screen (AID 624349; in the data active = parasite load remaining mostly below about 12%, no sharp cut-off; inactive = mostly above about 10%;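 also: 100% = mean of DMSO negative control wells on the same plate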); details: P. berghei liver stage in HepG2, luciferase luminescence, concentration not given here; parasite load remaining: stronger effect = lower value; viability: measured here: HepG2 viability without parasites
# [2] = Wnt pathway potentiators raising nuclear beta-catenin – imaging, WNT3A-conditioned medium, mouse C2C12, NPC library, primary screen (AID 1117326; in the data active = nuclear beta-catenin stimulation mostly above about 4.2%, no sharp cut-off; inactive = mostly below about 10%); details: stronger effect = higher value
# [3] = stimulators of insulin release from INS-1E, primary screen, cell-based, 5 mM glucose, NPC library (AID 1117329;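 active = compound raises insulin release from rat beta cells at 5 mM glucose, no numeric limit stated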); details: rat INS-1E insulin secretion, at 10 µM, stronger effect = higher value
# [4] = growth inhibition of GSK3B-pretreated HCT116 cells – cell-based, CellTiter-Glo, 0.2 to 20 µM (AID 1117336;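 active = compounds lowering colon cancer cell viability after pretreatment blocking the GSK3B kinase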); details: HCT116 viability after GSK3B inhibitor, at 20 µM, stronger effect = higher value
# [5] = inhibition of endothelial tube formation, primary screen, imaging, VEGF stimulated, CD31 staining, tube area, NPC library (AID 1117340;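 active = compound that reduces growth-factor-driven endothelial tube area in a mixed cell culture, no cutoff stated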); details: VEGF-stimulated ADSC/ECFC co-culture, at 10 µM, stronger effect = higher value
# [6] = GLP1 release stimulators, primary, NCI-H716, NPC library (AID 1117341;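 active = compound raises GLP1 secretion from the human gut endocrine cells, with no numeric limit stated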); details: NCI-H716 cells, at 10 µM, stronger effect = higher value
# [7] = HCT116 colon cancer cell growth inhibition, primary screen, CellTiter-Glo luminescence, NPC library (AID 1117342;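 active = compounds that lower survival of HCT116 colon cancer cells in the luminescence readout, no numeric limit stated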); details: at 20 µM (top of the series)
# [8] = reduced SW480 viability measured with CellTiter-Glo, NPC library, primary (AID 1117343); details: CellTiter-Glo luminescence; at 20 µM (top of the series) unless noted
# [9] = NPC library primary testing for decreased DLD-1 cell viability via CellTiter-Glo (AID 1117346;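 active = compounds that lower survival of DLD-1 colon cancer cells in the luminescence readout, no cutoff given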); details: DLD-1 viability, CellTiter-Glo luminescence; at 20 µM (top of the series)
# [10] = EMT-state selective cytotoxicity in co-culture – imaging, PC-3E GFP, TEM4-18 mCherry, primary screen (AID 1345086;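 active = compounds killing one labelled cell type while sparing the other, by normalised counts and ratio limits, not self-fluorescent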;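 as to all read-outs here: cells exposed to compound for 72 h before imaging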;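 as to red/green cell ratio (normalised): normalised mesenchymal count divided by normalised epithelial count so high means epithelial killing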); details: PC-3E GFP / TEM4-18 mCherry co-culture, imaging cell counts, at 1 µM; for red/green cell ratio (normalised): actives lie on both sides, counts scaled to control wells, 1 = unselective
# [11] = viability loss with induced miR-34 in A549 – imaging, A549 dox-inducible miR-34, nuclei and caspase counts, primary screen (AID 1347080;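 active = compounds whose cell count with miR-34 switched on is under 0.7 times the count with it off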); details: A549 miR-34 inducible, Hoechst nuclei count, 48 h
# [12] = galactose survival enhancers in mitochondrial complex I cybrids – cell-based, galactose medium, ATP luminescence, primary screen (AID 1645843;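 active = z-score of at least 1.8 in each of two replicates, scored against plate mean and spread of sample wells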;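 also: positive z means more ATP and so rescue of galactose-driven cybrid death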); details: complex I mutant cybrid cells, 72 h, stronger effect = higher value
# [13] = target: NAD(+) hydrolase SARM1 (Homo sapiens) (UniProt Q6SZW1); experiment: blocking NAD cleavage by SARM1 SAM-TIR – cell lysate, NAD-Glo luminescence (AID 1508614;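 active = compound whose remaining NAD level is above about 45 nM, limit read from the data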;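 also: higher remaining NAD means stronger inhibition of SARM1 NADase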); details: SAM-TIR HEK293T lysate NADase, at 1 µM, stronger effect = higher value
# NAD(+) hydrolase SARM1 (Homo sapiens), sequence (Q6SZW1 whole entry, looked up): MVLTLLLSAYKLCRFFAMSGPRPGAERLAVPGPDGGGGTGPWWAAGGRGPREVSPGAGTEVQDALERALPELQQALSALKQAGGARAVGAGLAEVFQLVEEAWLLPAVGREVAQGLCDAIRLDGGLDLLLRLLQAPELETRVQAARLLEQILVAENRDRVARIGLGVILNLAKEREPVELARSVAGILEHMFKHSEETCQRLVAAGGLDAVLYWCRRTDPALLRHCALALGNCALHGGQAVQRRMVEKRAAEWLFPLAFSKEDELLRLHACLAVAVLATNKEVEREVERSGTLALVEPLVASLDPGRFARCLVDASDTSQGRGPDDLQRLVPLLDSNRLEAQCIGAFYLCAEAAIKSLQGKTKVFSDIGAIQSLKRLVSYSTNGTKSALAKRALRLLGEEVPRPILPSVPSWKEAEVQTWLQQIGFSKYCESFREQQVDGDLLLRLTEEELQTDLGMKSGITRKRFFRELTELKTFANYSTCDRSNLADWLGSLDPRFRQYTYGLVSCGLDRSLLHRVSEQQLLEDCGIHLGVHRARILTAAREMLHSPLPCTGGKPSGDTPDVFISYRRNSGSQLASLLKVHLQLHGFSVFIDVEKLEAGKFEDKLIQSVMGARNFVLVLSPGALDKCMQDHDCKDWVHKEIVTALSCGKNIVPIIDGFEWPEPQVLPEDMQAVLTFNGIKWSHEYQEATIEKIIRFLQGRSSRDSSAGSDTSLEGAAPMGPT
# [14] = measured here: epithelial PC-3E GFP cell survival
# [15] = measured here: mesenchymal TEM4-18 mCherry cell survival
# [16] = stronger effect = lower value, cell number ratio, induced over uninduced
# [17] = measured here: relative caspase fold change +Dox/-Dox
# [18] = measured here: total cells with miR-34 induction, stronger effect = lower value
# [19] = measured here: total cells without miR-34 induction
Compound,parasite load remaining [1],viability [1] [%],nuclear beta-catenin stimulation ([2]; at 10 µM),"nuclear beta-catenin stimulation ([2]; stimulation, at 2 µM) [%]",insulin secretion stimulation [3],viability decrease [4],tube area decrease [5],GLP1 secretion stimulation [6],inhibition of viability [7],viability decrease (inhibition) [8],viability decrease (inhibition) [9],red/green cell ratio (normalised) [10],"normalised cell number [10, 14]","normalised cell number [10, 15]","fold change [11, 16]","fold change [11, 17]","cell count [11, 18]","cell count [11, 19]",z-score [12],remaining NAD [13]
COc1cc(N)c(Cl)cc1C(=O)NC1CCN(CCCOc2ccc(F)cc2)CC1OC (centres undefined),96.4% (inactive),81.1,13% (inactive),3.1,7.5% (inactive),20.6% (inactive),-0.4% (inactive),13.3% (inactive),53.9% (active),66.7% (active),22.4% (inactive),0.95 (inactive),0.93,0.88,0.948 (inactive),1.94,8510,8980,-0.435 (inactive),–
CCCCOCCOCCOCc1cc2c(cc1CCC)OCO2,–,–,0.2% (inactive),1.7,1.3% (inactive),-13.9% (inactive),-2.7% (inactive),-2.6% (inactive),24.7% (inactive),11.6% (inactive),14.4% (inactive),0.78 (inactive),1.28,1,0.878 (inactive),0.573,7660,8730,–,10 nM (inactive)
OC1C(O)C(O)C(O)C(O)C1O (centres undefined),41.7% (inactive),104,2.8% (inactive),0.4,0.4% (inactive),-3.8% (inactive),3% (inactive),-2.7% (inactive),3.1% (inactive),4.8% (inactive),0.6% (inactive),1.17 (inactive),0.97,1.13,0.895 (inactive),0.941,11600,12900,–,10 nM (inactive)
O=C(O)CN(CC(=O)O)Cc1cc2c(-c3ccccc3C(=O)O)c3cc(CN(CC(=O)O)CC(=O)O)c(=O)cc-3oc2cc1O,107% (inactive),73.2,-1.1% (inactive),-0.6,-0.4% (inactive),38.8% (inactive),19.9% (inactive),0.8% (inactive),22.3% (inactive),25.8% (inactive),14.8% (inactive),0.97 (inactive),1.53,1.49,–,–,–,–,–,–
